CYP2C9 inhib: blocks human cytochrome P450 2C9 | P11712 | CYP2C9 Supersomes, luciferin-H conversion, luminescence | inhibition, % at 5 µM | 20% of 96,000 active | AID 777;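 active means blocking of liver enzyme CYP2C9 beyond about 50% at 5 µM, limit read from the data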
Mac1 fbg inh: inhibitors of human CD11b/CD18 binding to fibrinogen; inhibition, % at 10 µM; P05107+P11215; 0.54% of 93,000 active; K562 CD11b/CD18 adhesion to fibrinogen, ATPlite luminescence; Mn2+ added to activate the integrin; AID 1497;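 active means primary inhibition of 50% or more at 10 µM, then 40% or more on retest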
Mac1 fbg enh: enhancers of human CD11b/CD18 binding to fibrinogen; K562 CD11b/CD18 adhesion to fibrinogen, ATPlite luminescence; activation, % at 10 µM; 0.07% of 93,000 active; AID 1499;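 active means 10 µM primary screen giving 50% or more activity, confirmed by 40% or more on retest at that dose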
CYP2C19 activ: cytochrome P450 2C19 (human) activation | AID 1025 | 96,000 tested, under 10 active | activation factor at 5 µM | recombinant CYP2C19, luciferin-H EGE luminescence; stronger effect = higher value; 0 = fully inhibited enzyme, 1 = untreated enzyme;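 active means activation factor of at least 2 at 5 µM in the primary screen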;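 further: 0 = wells with 2.5 mM tranylcypromine and 1 = vehicle-only wells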
Target sequence (P33261 whole entry, looked up): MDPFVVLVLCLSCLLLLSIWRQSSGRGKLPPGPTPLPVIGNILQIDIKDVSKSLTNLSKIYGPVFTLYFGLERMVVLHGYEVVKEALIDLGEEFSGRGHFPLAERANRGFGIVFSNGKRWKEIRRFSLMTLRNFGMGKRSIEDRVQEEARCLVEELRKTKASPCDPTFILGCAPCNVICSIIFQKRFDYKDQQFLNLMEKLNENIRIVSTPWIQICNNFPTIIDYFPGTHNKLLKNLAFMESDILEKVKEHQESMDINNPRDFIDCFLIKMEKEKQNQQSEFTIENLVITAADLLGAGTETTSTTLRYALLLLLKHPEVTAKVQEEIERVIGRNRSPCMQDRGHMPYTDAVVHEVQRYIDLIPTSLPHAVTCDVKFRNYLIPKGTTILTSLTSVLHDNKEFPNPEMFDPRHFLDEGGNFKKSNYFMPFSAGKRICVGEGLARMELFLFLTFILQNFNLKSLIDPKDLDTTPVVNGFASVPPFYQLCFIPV
CYP2C19 inh: inhibitors of human CYP2C19; P33261; CYP2C19 Supersomes, luciferin-H EGE luminescence, 30 min; inhibition, % at 5 µM; 21% of 96,000 active; AID 778;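 active means CYP2C19 inhibition above a set limit at 5 µM in the primary screen, cut at about 50% in these data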;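 further: plate controls were negative control wells for no effect and 2.5 mM tranylcypromine positive control for full effect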
CYP2C9 act: increases human cytochrome P450 2C9 activity; P11712; recombinant CYP2C9, luciferin-H conversion, luminescence; stronger effect = higher value; factor 1 = untreated enzyme, 0 = blocked; activation factor at 5 µM; 1.4% of 96,000 active; AID 1024;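 active means activation factor of 2 or more for CYP2C9 at a 5 µM dose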;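 further: 0 = sulfaphenazole-blocked wells and 1 = vehicle-only wells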
* marks the source's active call; other numbers are inactive results; . = no result given. Hits are enriched below; roughly 28% of the tested compounds scored in any of these assays.

SMILES | CYP2C9 inhib | Mac1 fbg inh | Mac1 fbg enh | CYP2C19 activ | CYP2C19 inh | CYP2C9 act
O=S(=O)(Nc1nccs1)c1cc(Cl)ccc1Cl | -53 | -19 | 6 | 0.8 | 18 | 1.5
Cc1ccc(N=C2SC(C(=O)Nc3ccc(OC(F)(F)F)cc3)C(N)=C2C(=O)Nc2c(C)cc(C)cc2C)cc1 (stereo not drawn) | . | 9 | 24 | . | . | .
COCCNS(=O)(=O)c1ccccc1 | 2 | -2 | -1 | 0.9 | 12 | 1
O=C(CCc1ccccc1)NC(NC(=S)Nc1ccc(Cl)cc1)C(Cl)(Cl)Cl (stereo not drawn) | 92* | -5 | -1 | 0.7 | 27 | 0.1
CC1CN(Cc2ccc(Cl)cc2Cl)CC(C)O1 (stereo not drawn) | 15 | -15 | 0 | 0.5 | 54* | 0.9
O=C(CN1C(=O)c2ccccc2S1(=O)=O)N1CCOCC1 | -1 | -7 | 0 | 0.9 | 6 | 1
O=C(CCCOc1ccc(Cl)cc1Cl)N/N=C\C1CCCCC1 | 16 | -11 | 3 | 0.1 | 92* | 0.8
O=C(c1ccccc1)c1ccccc1C(=O)N1CCCC1 | 10 | 1 | 1 | 1 | 3 | 0.9
CC(O)CN(Cc1cccc(Cl)c1)CC(C)O (stereo not drawn) | -22 | 18 | 1 | 1.1 | -7 | 1.2
CCOC(=O)c1c(NS(C)(=O)=O)sc2c1CCC(C)C2 (stereo not drawn) | 57* | -5 | 0 | 0.7 | 31 | 0.4
Cc1ccc(CCc2nnc(SCC(=O)Nc3cccc(Cl)c3)n2-c2ccccc2)o1 | . | 7 | 55 | . | . | .
CCOC(=O)/C=C1\SCC(=O)N1CC(=O)NC1CCCCC1 | 3 | 3 | 0 | 0.3 | 67* | 1
Cc1nn(-c2ccccc2)c(/N=C/c2ccc(O)cc2)c1-c1ccccc1 | . | -13 | -2 | . | . | .
c1ccc(-n2nnnc2OCCOc2nnnn2-c2ccccc2)cc1 | 34 | 4 | -2 | 0.5 | 46 | 0.7
O=C(NC1CCCCC1)C(c1ccccc1)N1CCCC1 (stereo not drawn) | -9 | 50 | 2 | 0.3 | 71* | 1.1
CC(=O)Nc1cccc(C(=O)/C=C/c2ccc(/C=C/C(=O)c3cccc(NC(C)=O)c3)cc2)c1 | . | 25 | 2 | . | . | .
Cc1nn2c(N3CCN(C4CCCC4)CC3)cc(C(C)(C)C)nc2c1-c1ccccc1 | 31 | -6 | 0 | 1.1 | -5 | 0.7
O=C(Nc1ccc2c(c1)OCCO2)c1ccccc1F | -4 | 15 | -5 | 1 | 4 | 1
O=C(O)c1n[nH]c2c1CCCCC2 | 16 | 1 | -4 | 1 | 4 | 0.8
CCOc1ccc(C(=O)NCc2cccs2)cc1 | 29 | -2 | 0 | 0.3 | 67* | 0.7
CC1CCN(c2ccc(C(=O)NCc3cccs3)cn2)CC1 | 26 | 7 | 1 | 1 | 5 | 0.7
O=C(c1ccco1)N1CCN(CC(O)Cn2c3ccccc3c3ccccc32)CC1 (stereo not drawn) | 88* | -3 | 4 | 0.2 | 83* | 0.1
COc1ccc(-c2nc(SCc3ccccc3)n(C(=O)c3ccco3)n2)cc1 | 27 | -1 | 2 | 1.1 | -6 | 0.7
COc1cccc(Nc2ncnc3c2cnn3C)c1 | -12 | 0 | -1 | 1 | 2 | 1.1
C/C(=C\C(=O)Nc1cc(C)on1)c1ccccc1 | -2 | -13 | -1 | 0.8 | 20 | 1
SMILES | CYP2C9 inhib | Mac1 fbg inh | Mac1 fbg enh | CYP2C19 activ | CYP2C19 inh | CYP2C9 act
COc1ccccc1OCc1ccc(C(=O)OCC2CCCO2)o1 (stereo not drawn) | -16 | -43 | -2 | 0.2 | 76* | 1.2
O=C(OCC(=O)N1CCN(C(=O)c2ccco2)CC1)c1cn(-c2ccccc2)nc1-c1ccccc1 | 68* | 1 | 0 | 0.6 | 43 | 0.3
CCOC(=O)C1=C(C)NC(=O)NC1c1cc(Br)c(O)c(OC)c1 (stereo not drawn) | 64* | -12 | 3 | 0.6 | 40 | 0.4
CC(C)(C)C(=O)NC(=S)Nc1cc(C(F)(F)F)ccc1N1CCOCC1 | 94* | -10 | 4 | 0 | 96* | 0.1
Cc1onc(-c2ccccc2Cl)c1C(=O)OCC(=O)c1ccc2c(c1)OCCO2 | 47 | 21 | -4 | 0.4 | 55* | 0.5
COc1ccc(Cl)cc1C(=O)Nc1ccc(S(=O)(=O)N2CCCC2)cc1 | 10 | 6 | -1 | 1.2 | -21 | 0.9
C=CCOc1ccc(C2NC(=O)NC(C)=C2C(=O)OC)cc1 (stereo not drawn) | 39 | -38 | 3 | 0.6 | 44 | 0.6
O=C1NC(=Nc2ccccc2)S/C1=C\c1cccn1-c1ccccc1 | -67 | 51 | -5 | 0.8 | 18 | 1.7
CCn1c(CCNC(=O)c2ccccc2Cl)n[nH]c1=S | 8 | -18 | 2 | 1 | 2 | 0.9
COc1ccc(OCc2nn3c(Cn4cnc5ccccc54)nnc3s2)cc1 | 25 | 14 | -1 | 0.8 | 16 | 0.7
CC(C)CCCC(C)NS(=O)(=O)Cc1ccccc1 (stereo not drawn) | 92* | -5 | 4 | 0.5 | 55* | 0.1
CCOc1ccc(N(CC)C(=O)COc2cc(=O)n(CC)c3ccccc23)cc1 | 94* | 9 | 6 | 0.3 | 70* | 0.1
CC1(C)Cc2c(c(N3CCOCC3)nc3snc(N)c23)CO1 | 35 | -7 | 4 | 1 | -1 | 0.7
Cc1nc2sc(C(c3ccc(F)cc3)N3CCN(C(=O)c4ccco4)CC3)c(O)n2n1 (stereo not drawn) | . | 8 | -2 | . | . | .
O=c1cc2c(nn1Cc1c(Cl)cccc1Cl)-c1ccccc1CC2 | 50* | -4 | 12 | 0.6 | 36 | 0.5
O=c1ccc2cc(S(=O)(=O)Nc3ccc(F)cc3)ccc2o1 | 46 | -11 | -4 | 0 | 98* | 0.5
O=C(COc1ccc(S(=O)(=O)N2CCCCC2)cc1)NC1CCCCC1 | 72* | -28 | -3 | 0.7 | 33 | 0.3
CN(CC(=O)Nc1ccc(Cl)cc1)CC(=O)Nc1ccc(F)c(F)c1F | . | 23 | -2 | . | . | .
CCC(=O)N1c2ccccc2NC2=C(C(=O)CCC2)C1c1ccc(N(C)C)cc1 (stereo not drawn) | -2 | 5 | 0 | 1.1 | -5 | 1
CCN(CC)S(=O)(=O)c1cccc(-c2nnc(SCC(=O)NC3CCCC3)n2N)c1 | 8 | -2 | -8 | 0.8 | 20 | 0.9
Cc1ccc(NC(=O)c2cc(NC(=O)C3CC=CCC3C(=O)O)ccc2N2CCOCC2)cc1 (stereo not drawn) | 1 | 4 | -4 | 1.1 | -7 | 1
COc1cc(Br)c(S(=O)(=O)Nc2c(C)n(C)n(-c3ccccc3)c2=O)cc1OC | -21 | -7 | 3 | 1 | -1 | 1.2

Compound activity as filed in PubChem.
